Results filed as inconclusive are left out. Calls of active or inactive are those of the source. Calls come from the whole dose curve; as a rule, active = well fitted curve in the direction sought with a large enough effect; inconclusive = small, poorly fitted or top-dose-only effect, or another doubt; inactive = no such curve, though single readings can be large; an effect the other way counts as inactive or inconclusive.
Note: nearly all actives have a fitted effect of over 40% in size.

One experiment deals with Cytochrome P450 3A7 (Homo sapiens) (UniProt P24462). As to the kind of experiment: Cytochrome P450 family 3 subfamily A member 7 (CYP3A7) small molecule antagonists: luciferase biochemical qHTS assay (AID 1963596). Note: % is set by controls: 0 for no effect and ±100 for the full control effect. The note with it: P450-Glo CYP3A7 enzyme luminescence, 1 h; series mostly up to 57.4 µM; activity change, negative = inhibition: at the top concentration. An outline of the steps: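 Recombinant CYP3A7 P450-Glo luminescent assay: enzyme-proluciferin substrate mix preincubated with compound 10 min at room temperature, reaction started with NADPH regeneration system for 1 h. Luciferin detected by luminescence; ketoconazole as positive control.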
Chain of Cytochrome P450 3A7 (Homo sapiens) (P24462 whole entry, looked up): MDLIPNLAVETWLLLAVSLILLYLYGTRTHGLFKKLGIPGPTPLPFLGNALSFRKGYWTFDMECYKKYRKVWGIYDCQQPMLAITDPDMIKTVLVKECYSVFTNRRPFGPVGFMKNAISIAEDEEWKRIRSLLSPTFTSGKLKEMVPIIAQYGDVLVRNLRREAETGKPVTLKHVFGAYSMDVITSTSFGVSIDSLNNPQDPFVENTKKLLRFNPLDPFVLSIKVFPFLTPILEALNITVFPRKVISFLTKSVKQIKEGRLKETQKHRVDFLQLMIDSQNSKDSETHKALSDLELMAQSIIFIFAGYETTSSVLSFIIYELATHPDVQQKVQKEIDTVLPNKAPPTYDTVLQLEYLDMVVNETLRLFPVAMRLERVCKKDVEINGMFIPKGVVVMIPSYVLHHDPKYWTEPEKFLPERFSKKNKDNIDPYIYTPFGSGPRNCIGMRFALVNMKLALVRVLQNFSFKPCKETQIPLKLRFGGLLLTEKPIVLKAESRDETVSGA
With `COc1cncc(C#Cc2ccccn2)c1`, the “activity change, negative = inhibition” value was -8.7% (inactive).
Still for that read-out and setting: with `C1N2CN3CN1CN(C2)C3` the figure was 14.2% (inactive); with `COc1cc(N2CCOCC2)ccc1Nc1ncc(Cl)c(Nc2ccccc2NS(C)(=O)=O)n1`, 0% (inactive).
Same read-out and setting: with `CCCCCCOC(=O)/N=C(\N)c1ccc(NCc2nc3cc(C(=O)N(CCC(=O)OCC)c4ccccn4)ccc3n2C)cc1` the figure was 0% (inactive).
On the same count and under the same terms, to `CCOCc1cc(OC)c(-c2ccc(C[C@H](NC(=O)c3c(F)cccc3F)C(=O)O)cc2)c(OC)c1` belongs -21.6% (inactive); to `COc1cccc(OC)c1-c1ccc(C[C@H](NC(=O)c2c(Cl)cccc2Cl)C(=O)O)cc1`, -20.7% (inactive).
As to `C/C(=N\O)[C@@H](C)NCC(C)(C)CN[C@H](C)/C(C)=N/O`, the “activity change, negative = inhibition” value is -3.66% (inactive).
With `Cc1cc(NS(=O)(=O)c2ccc(N)cc2)nc(C)n1`, the “activity change, negative = inhibition” value is -20.2% (inactive).
Consider `CCNC(=O)C1CC(F)(c2ccc(CN3CCCC3)c(F)c2)C1` (stereo not given), for which the “activity change, negative = inhibition” value is 0% (inactive).
The same measure, in the same setting: to `O=C(O)c1n[nH]c2c1C[C@H]1C[C@@H]21` belongs -2.01% (inactive); to `CCN(CC)Cc1ccc(C(=O)N(CCc2ccccc2OC)[C@@H]2CCNC2)cc1`, -9.91% (inactive); to `O=C(NC1CCN(CC(F)(F)F)CC1)c1ccc(-c2cccc(F)c2)nc1`, 10.7% (inactive).
The same measure, in the same setting: to `Cc1nc(C#Cc2ccnc(Cl)c2)c(C)n1-c1ccc(F)cc1` belongs 0% (inactive); to `CC(C)c1noc(C2CCN(c3ncnc(Nc4ccc(S(C)(=O)=O)cc4F)c3[N+](=O)[O-])CC2)n1`, 8.36% (inactive); to `COc1cccc(NC[C@@H](O)Cn2c3ccc(Br)cc3c3cc(Br)ccc32)c1`, 15.2% (inactive).
Still for that read-out and setting: with `CC(C)(C)C1CCN(C(=O)n2ncc(C(O)(c3ccccc3)c3ccccc3)n2)CC1` the figure was 18.1% (inactive); with `C(#Cc1cccc(CN2CCOCC2)c1)CCN1CCCCC1`, -2.92% (inactive); with `CC(NC(=O)C(O)C(C)C)C(=O)NC1C(=O)N(C)CCc2ccccc21` (stereo not given), 15.4% (inactive).
On to `NC(Cc1c[nH]c2ccccc12)C(=O)NC(CCC(=O)O)C(=O)O` (stereo not given), for which the “activity change, negative = inhibition” value is -3.47% (inactive).
Take `CN(C)CCCNc1nc(CN2CCN(C(c3ccc(Cl)cc3)c3ccc(Cl)cc3)CC2)nc2ccccc12`: the “activity change, negative = inhibition” value is -15% (inactive).
Still for that read-out and setting: with `O=C1N=C(N2CCOCC2)CN1c1ccc(Cl)cc1` the figure was 20% (inactive).
On the same count and under the same terms, to `N#Cc1cc(F)cc(-c2nc(-c3ccccn3)no2)c1` belongs -21.9% (inactive).
The same measure, in the same setting: to `CN1CCN(C(=O)CN[C@@H]2C[C@H]2c2ccc(OCc3ccccc3)cc2)CC1` belongs 17.1% (inactive).
With `O=C1NC(=Nc2ccccc2F)S/C1=C\c1ccc(C(=O)O)cc1`, the “activity change, negative = inhibition” value is -26.4% (inactive).
Same read-out and setting: with `COc1ccc(NC(=O)N2CCc3c2ccc2ccccc32)cc1N1CCN(C)CC1` the figure was 0% (inactive); with `CCCOc1ccccc1-c1nc2n[nH]nc2c(=O)[nH]1`, 13.1% (inactive); with `CN(C)c1ccc(C2O[C@@H](c3ccccc3)C[C@H](c3ccccc3)O2)cc1` (stereo not given in full), -14.6% (inactive).
Still for that read-out and setting: to `O=C(COc1ccc(Cl)cc1)NC1CCC(NC(=O)COc2ccc(Cl)cc2)CC1` (stereo not given) belongs 0.709% (inactive).
For `Cc1cn(C[C@H](N)C(=O)O)c(=O)n(Cc2ccsc2C(=O)O)c1=O`, the “activity change, negative = inhibition” value was -2.32% (inactive).
On the same count and under the same terms, to `O=S(=O)(c1ccc(Cl)cc1)N1CCN(c2ccnc3cc(Cl)ccc23)CC1` belongs -16.7% (inactive); to `C[C@@H](NC(=O)C(=O)c1c[nH]c2ccc([N+](=O)[O-])cc12)c1ccccc1`, 0% (inactive).
Still for that read-out and setting: to `CCNC(=O)Nc1ccc(-c2nc3c(c(N4CCOC[C@@H]4C)n2)CCN(c2ncccn2)C3)cc1` belongs 0% (inactive); to `COCCCNCC1COc2ccccc2O1` (stereo not given), 0.747% (inactive); to `COC(=O)C(Cc1ccc(OCCn2c(=O)sc3cc(C(=O)c4ccccc4)ccc32)cc1)C(=O)OC`, -14.2% (inactive).
The same measure, in the same setting: to `CNC1CN(c2ccc3c(=O)c(C(=O)O)cn(-c4nccs4)c3n2)CC1OC` (stereo not given) belongs 23% [at 11.5 µM] (inactive); to `CNC(=O)Nc1ccc(OC)c(NC(=O)NC(=O)c2cc(F)c(F)cc2Cl)c1`, -0.503% (inactive); to `CNS(=O)(=O)c1ccccc1Nc1nc(Nc2ccc(N3CCN(C)CC3)cc2OC)ncc1Br`, 0% (inactive).
Regarding `CC#CC(=O)Nc1ccc2ncnc(Nc3cccc(Br)c3)c2c1`, the “activity change, negative = inhibition” value is 0% (inactive).
On to `CCOC(=O)N1CCC(NCCNC(=O)c2ccccc2C)CC1`, for which the “activity change, negative = inhibition” value was 1.42% (inactive).
Still for that read-out and setting: with `CCC1(O)CC2c3cc(OC)c(OC)cc3CCN2CC1CC(C)C` (stereo not given) the figure was -7.85% (inactive).

Test system in the next experiment: not listed separately
Briefly: Viability qHTS for spleen associated tyrosine kinase inhibitor (SYKi) naive MV4-11 cells (AID 1963823). Note: potency is the fitted concentration of half-maximal effect. The conditions noted are these: MV4-11 AML viability, CellTiter-Glo luminescence, 72 h; series mostly up to 45 µM; viability (% of control): at the top concentration. The essentials:
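In this viability screen, compounds acted on SYK inhibitor naive MV4-11 cells for three days (72 hr, 37 C). Remaining viable cells were measured by CellTiter-Glo luminescence following a 10 min room-temperature development.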
(In general: Quantitative high-throughput screening tests each substance at several concentrations.)
For the compound `COc1cncc(C#Cc2ccccn2)c1`, the “viability (% of control)” value was 81.5% (inactive).
As for `C1N2CN3CN1CN(C2)C3`, the “viability (% of control)” value was 74.2% (inactive).
With `COc1cc(N2CCOCC2)ccc1Nc1ncc(Cl)c(Nc2ccccc2NS(C)(=O)=O)n1`, the Potency was 0.103 µM (active).
The same measure, in the same setting: to `CCCCCCOC(=O)/N=C(\N)c1ccc(NCc2nc3cc(C(=O)N(CCC(=O)OCC)c4ccccn4)ccc3n2C)cc1` belongs 1.3 µM (active).
`CCOCc1cc(OC)c(-c2ccc(C[C@H](NC(=O)c3c(F)cccc3F)C(=O)O)cc2)c(OC)c1`: the “viability (% of control)” value is 76.7% (inactive).
On the same count and under the same terms, with `COc1cccc(OC)c1-c1ccc(C[C@H](NC(=O)c2c(Cl)cccc2Cl)C(=O)O)cc1` the figure was 90.1% (inactive); with `C/C(=N\O)[C@@H](C)NCC(C)(C)CN[C@H](C)/C(C)=N/O`, 82.6% (inactive); with `Cc1cc(NS(=O)(=O)c2ccc(N)cc2)nc(C)n1`, 67.1% (inactive).
Same read-out and setting: with `CCNC(=O)C1CC(F)(c2ccc(CN3CCCC3)c(F)c2)C1` (stereo not given) the figure was 75% (inactive); with `O=C(O)c1n[nH]c2c1C[C@H]1C[C@@H]21`, 76% (inactive).
For `CCN(CC)Cc1ccc(C(=O)N(CCc2ccccc2OC)[C@@H]2CCNC2)cc1`, the Potency was 3.17 µM (active).
In the case of `O=C(NC1CCN(CC(F)(F)F)CC1)c1ccc(-c2cccc(F)c2)nc1`, the “viability (% of control)” value is 52.5% (inactive).
`Cc1nc(C#Cc2ccnc(Cl)c2)c(C)n1-c1ccc(F)cc1`: the Potency was 8.2 µM (active).
In the case of `CC(C)c1noc(C2CCN(c3ncnc(Nc4ccc(S(C)(=O)=O)cc4F)c3[N+](=O)[O-])CC2)n1`, the “viability (% of control)” value was 59.7% (inactive).
`COc1cccc(NC[C@@H](O)Cn2c3ccc(Br)cc3c3cc(Br)ccc32)c1`: the Potency is 18.4 µM (active).
Same read-out and setting: with `CC(C)(C)C1CCN(C(=O)n2ncc(C(O)(c3ccccc3)c3ccccc3)n2)CC1` the figure was 20.6 µM (active).
Regarding `C(#Cc1cccc(CN2CCOCC2)c1)CCN1CCCCC1`, the “viability (% of control)” value was 60.7% (inactive).
With `CC(NC(=O)C(O)C(C)C)C(=O)NC1C(=O)N(C)CCc2ccccc21` (stereo not given), the “viability (% of control)” value was 67.3% (inactive).
Take `NC(Cc1c[nH]c2ccccc12)C(=O)NC(CCC(=O)O)C(=O)O` (stereo not given): the Potency is 2.91 µM (active).
Still for that read-out and setting: to `CN(C)CCCNc1nc(CN2CCN(C(c3ccc(Cl)cc3)c3ccc(Cl)cc3)CC2)nc2ccccc12` belongs 2.06 µM (active).
On to `O=C1N=C(N2CCOCC2)CN1c1ccc(Cl)cc1`, for which the “viability (% of control)” value was 66.2% (inactive).
The same measure, in the same setting: to `N#Cc1cc(F)cc(-c2nc(-c3ccccn3)no2)c1` belongs 80.7% (inactive).
Regarding `CN1CCN(C(=O)CN[C@@H]2C[C@H]2c2ccc(OCc3ccccc3)cc2)CC1`, the Potency was 25.9 µM (active).
`O=C1NC(=Nc2ccccc2F)S/C1=C\c1ccc(C(=O)O)cc1`: the “viability (% of control)” value is 81.5% (inactive).
For the compound `COc1ccc(NC(=O)N2CCc3c2ccc2ccccc32)cc1N1CCN(C)CC1`, the Potency is 9.2 µM (active).
For `CCCOc1ccccc1-c1nc2n[nH]nc2c(=O)[nH]1`, the “viability (% of control)” value was 74.2% (inactive).
Still for that read-out and setting: with `CN(C)c1ccc(C2O[C@@H](c3ccccc3)C[C@H](c3ccccc3)O2)cc1` (stereo not given in full) the figure was 68.5% (inactive); with `O=C(COc1ccc(Cl)cc1)NC1CCC(NC(=O)COc2ccc(Cl)cc2)CC1` (stereo not given), 32.7% (inactive); with `Cc1cn(C[C@H](N)C(=O)O)c(=O)n(Cc2ccsc2C(=O)O)c1=O`, 68.8% (inactive).
Take `O=S(=O)(c1ccc(Cl)cc1)N1CCN(c2ccnc3cc(Cl)ccc23)CC1`: the Potency is 16.4 µM (active).
In the case of `C[C@@H](NC(=O)C(=O)c1c[nH]c2ccc([N+](=O)[O-])cc12)c1ccccc1`, the “viability (% of control)” value was 60.2% (inactive).
Regarding `CCNC(=O)Nc1ccc(-c2nc3c(c(N4CCOC[C@@H]4C)n2)CCN(c2ncccn2)C3)cc1`, the Potency was 0.13 µM (active).
For `COCCCNCC1COc2ccccc2O1` (stereo not given), the “viability (% of control)” value is 66.8% (inactive).
With `COC(=O)C(Cc1ccc(OCCn2c(=O)sc3cc(C(=O)c4ccccc4)ccc32)cc1)C(=O)OC`, the Potency was 23.1 µM (active).
On the same count and under the same terms, to `CNC1CN(c2ccc3c(=O)c(C(=O)O)cn(-c4nccs4)c3n2)CC1OC` (stereo not given) belongs 0.422 µM (active).
For the compound `CNC(=O)Nc1ccc(OC)c(NC(=O)NC(=O)c2cc(F)c(F)cc2Cl)c1`, the “viability (% of control)” value is 96.8% (inactive).
With `CNS(=O)(=O)c1ccccc1Nc1nc(Nc2ccc(N3CCN(C)CC3)cc2OC)ncc1Br`, the Potency is 0.0184 µM (active).
With `CC#CC(=O)Nc1ccc2ncnc(Nc3cccc(Br)c3)c2c1`, the Potency was 1.46 µM (active).
For the compound `CCOC(=O)N1CCC(NCCNC(=O)c2ccccc2C)CC1`, the “viability (% of control)” value is 61.7% (inactive).
The same measure, in the same setting: with `CCC1(O)CC2c3cc(OC)c(OC)cc3CCN2CC1CC(C)C` (stereo not given) the figure was 71.7% (inactive).
